This is an account of results in PubChem BioAssay (Tox21).

Assay [1] is described as follows: qHTS RealTime-Glo MT Cell Viability Assay in HEK293 cells - 24 hour (AID 1224886). Further: top concentration of the series differs between compounds; nearly all actives have a fitted effect of over 50% in size. A digest of the protocol:
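HEK293 cells were seeded at 600 cells/well together with NanoLuc luciferase and cell-permeant prosubstrate, preincubated 5 h at 37 C/5% CO2, then given compound in DMSO by pintool. Luminescence from viable-cell prosubstrate reduction was read repeatedly over 40 h.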
(In general: Quantitative high-throughput screening tests each substance at several concentrations.)

A short description of assay [2]: qHTS RealTime-Glo MT Cell Viability Assay in HEK293 cells - 8 hour (AID 1224887). Further: top concentration of the series differs between compounds; nearly all actives have a fitted effect of over 50% in size. Summed up:
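HEK293 cells mixed with RealTime-Glo reagents (NanoLuc plus cell-permeant prosubstrate) at 600 cells/well, preincubated 5 h at 37 C/5% CO2, then given 23 nL compound in DMSO. Nonlytic luminescence from viable cells was read at 0, 8, 16, 24, 32 and 40 h.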

The nature of assay [3]: A CellTox Green Cytotoxicity Assay to monitor cytotoxicity in HEK293 cells - 16 hour (AID 1224888). Further: nearly all actives have a fitted effect of over 35% in size. Summed up:
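HEK293 cells premixed with CellTox Green dye were seeded at 600 cells/well and left 5 h at 37 C/5% CO2 before pin transfer of 23 nL compound in DMSO. Fluorescence from dye bound to dead-cell DNA was read during 40 h treatment.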

The nature of assay [4]: qHTS RealTime-Glo MT Cell Viability Assay in HepG2 cells - 0 hour (AID 1224889). Further: nearly all actives have a fitted effect of over 50% in size. A digest of the protocol: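 HepG2 cells were seeded at 600 cells/well together with NanoLuc luciferase and a cell-permeant prosubstrate, preincubated 5 h at 37 C/5% CO2, then pin-dosed with compounds in DMSO. Nonlytic luminescence from viable cells was read at each time point.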
The nature of assay [5]: A CellTox Green Cytotoxicity Assay to monitor cytotoxicity in HepG2 cells - 8 hour (AID 1224890). Further: nearly all actives have a fitted effect of over 45% in size. Further: potency means the concentration at half of the fitted maximal effect. Summed up: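 HepG2 cells were seeded together with the CellTox Green dye at 600 cells/well, left 5 h at 37 C/5% CO2, then given compounds in DMSO. Fluorescence from dye bound to dead-cell DNA was read repeatedly over 40 h of treatment at 37 C.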
The nature of assay [6]: qHTS assay to identify small molecule antagonists of the estrogen receptor alpha (ER-alpha) signaling pathway using the BG1 cell line in the presence of 0.1 nM 17-beta-estradiol - cell viability counter screen (AID 1259241). Further: nearly all actives have a fitted effect of over 40% in size. Further: potency means the concentration at half of the fitted maximal effect. Summed up: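 CellTiter-Fluor read (30 min, 37C) on ER-alpha/ERE-luc VM7Luc4E2 cells; 22 hr compound treatment; agonist 0.1 nM E2 final; same-well multiplex.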

Assay [7] can be described thus: qHTS assay to identify small molecule antagonists of the androgen receptor (AR) signaling pathway using the MDA cell line in the presence of 0.5 nM R1881 - cell viability counter screen (AID 1259242). Further: nearly all actives have a fitted effect of over 45% in size. Further: potency means the concentration at half of the fitted maximal effect. Summed up: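 MDA-kb2 cells (human breast carcinoma, stably carrying MMTV-luciferase reporter) were exposed to compounds with 0.5 nM R1881 (final) for 16 hr at 37C, 0% CO2; viability then read as live-cell protease fluorescence (CellTiter-Fluor, 30 min) in the same wells.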

A short description of assay [8]: qHTS assay to identify small molecule HDAC inhibitors (AID 1259364). Further: nearly all actives have a fitted effect of over 45% in size. Further: potency means the concentration at half of the fitted maximal effect. On activity change, negative = inhibition: top concentration of the series differs between compounds. Summed up: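 Wild-type HCT-116 cells were plated overnight, exposed to compounds for 2 h at 37 °C, then given HDAC-Glo class I/II luminogenic reagent for 30 min at room temperature before luminescence was read.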
Assay [9] concerns the target Estrogen receptor (Homo sapiens) (UniProt P03372). Briefly: qHTS assay to identify small molecule antagonists of the estrogen receptor alpha (ER-alpha) signaling pathway using the BG1 cell line in the presence of 0.1 nM 17-beta-estradiol (AID 1259244). Further: nearly all actives have a fitted effect of over 50% in size. Summed up: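 VM7Luc4E2 cells (endogenous full-length ER-alpha, stable 4xERE-luciferase) were grown 5 days in phenol red-free medium with charcoal-stripped FBS, then exposed 22 h at 37C to compounds plus 0.1 nM (final) 17beta-estradiol; ONE-Glo luminescence read-out.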

A short description of assay [10]: qHTS assay to identify small molecule phospholipidosis (PLD) inducers (AID 1259344; active means well fitted curve in the direction sought with a large enough effect; an effect the other way counts as inactive or inconclusive). A digest of the protocol:
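HepG2 cells, 900/well, treated with compound plus LipidTOX Red for 24 h at 37 C; amiodarone positive and DMSO negative controls. Fixed with paraformaldehyde/Hoechst, then high-content imaging scored LipidTOX pit count and integrated intensity per well and per cell.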

Results filed as inconclusive are left out. A number with no mark means an inactive call. The source made the active and inactive calls. Unless noted, the call rests on the fitted dose curve; in most records, active means well fitted curve in the direction sought with a large enough effect in the repeat runs; inconclusive means weak or mixed curves; inactive means no such curve, though single readings can be large; an effect the other way counts as inactive or inconclusive.
On the % scale 0 is the no-effect control and ±100 the full control effect.

Sequence of Estrogen receptor (Homo sapiens) (P03372 whole entry, looked up): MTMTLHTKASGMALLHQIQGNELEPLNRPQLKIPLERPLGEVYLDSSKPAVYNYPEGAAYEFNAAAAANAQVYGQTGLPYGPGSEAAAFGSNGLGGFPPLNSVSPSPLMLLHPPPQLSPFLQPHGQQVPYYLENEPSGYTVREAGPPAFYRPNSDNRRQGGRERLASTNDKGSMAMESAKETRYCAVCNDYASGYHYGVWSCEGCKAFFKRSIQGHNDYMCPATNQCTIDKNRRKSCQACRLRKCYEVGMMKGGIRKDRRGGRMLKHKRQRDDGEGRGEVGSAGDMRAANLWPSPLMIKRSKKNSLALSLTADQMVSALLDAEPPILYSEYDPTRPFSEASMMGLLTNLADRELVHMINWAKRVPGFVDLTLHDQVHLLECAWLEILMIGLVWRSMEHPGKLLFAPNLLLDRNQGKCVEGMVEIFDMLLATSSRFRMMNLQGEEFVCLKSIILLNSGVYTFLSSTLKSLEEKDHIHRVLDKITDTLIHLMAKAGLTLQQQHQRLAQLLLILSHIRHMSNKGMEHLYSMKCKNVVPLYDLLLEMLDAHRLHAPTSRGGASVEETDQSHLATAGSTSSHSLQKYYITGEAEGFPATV

`COc1cc(C=O)ccc1OC(=O)C(C)C`: the Potency result in [1], in assay [2], in assay [3], in assay [4], in assay [5] and in [6] was “inactive” each time. The Potency result in assay [7] and in [8] was “inactive” throughout.

As to `C=C[C@@H](C)CCC=C(C)C`, the Potency entry in [1], in [2], in [3], in assay [4], in [5] and in [6] was “inactive” throughout. Besides, the Potency entry in assay [7] and in [8] was “inactive” in each case.

For the molecule `CCCCC(C)C(=O)O` (stereo unspecified), the Potency result in [1], in [2], in [3], in assay [6], in assay [7] and in assay [8] was “inactive” in each case.

`COc1cc([N+](=O)[O-])ccc1N`: the Potency entry in assay [1], in [2], in assay [3], in assay [4], in assay [5] and in [9] was “inactive” in each case.

In the case of `c1ccccc1`, the Potency result in assay [1], in assay [2], in assay [3], in assay [4], in assay [5] and in assay [8] was “inactive” throughout.

`CC(=O)OC(C)(C)Cc1ccccc1`: the Potency entry in [1], in assay [2], in assay [3], in [4], in [5] and in assay [6] was “inactive” each time. For the same molecule, the Potency result in assay [7] and in assay [8] was “inactive” in each case.

`Nc1ccc(S(=O)(=O)NC(=O)c2ccccc2)cc1`: the Potency entry in assay [1], in assay [3], in assay [4], in assay [5], in assay [6] and in assay [7] was “inactive” each time. For the same molecule, the Potency result in assay [9] and in assay [8] was “inactive” in each case. In addition, the molecule was classed as inactive in assay [10].

In the case of `COc1ccc(N=Nc2cc(C)c(N=Nc3ccc(S(=O)(=O)O)cc3)cc2OC)cc1`, the Potency result in [1], in assay [2], in assay [3], in assay [5] and in assay [8] was “inactive” each time. In addition, the Potency in [6] is 68.6 µM (active); in assay [7], 48.6 µM (active).

With `CCCCCN(CCCOC)C(=O)C(CCC(=O)O)NC(=O)c1ccc(Cl)c(Cl)c1` (stereo unspecified), the Potency result in assay [1], in assay [2], in assay [3], in assay [4], in assay [6] and in assay [7] was “inactive” throughout. The Potency result in assay [9] and in [8] was “inactive” in each case.

On to `NS(=O)(=O)c1cc2c(cc1Cl)NC(CC1CCCC1)NS2(=O)=O` (stereo unspecified), for which the Potency entry in assay [1], in assay [2], in assay [3], in assay [4], in assay [6] and in assay [7] was “inactive” each time. Further, the Potency result in [8] is “inactive”. Moreover, the call in [10] was inactive.

For `Cc1ccccc1C(=O)N1CC/C(=N\OS(=O)(=O)O)c2ccc(Cl)cc21`, the Potency result in assay [1], in assay [2], in [3], in assay [4], in assay [6] and in assay [7] was “inactive” throughout. The Potency entry in assay [9] and in [8] was “inactive” throughout. The PLD induction in assay [10] was -2.19% [at 7.66 µM].

`CCCCCCCCCCCCCCCC(=O)NCCO`: the Potency result in assay [1], in assay [2], in assay [3], in assay [4], in [7] and in assay [8] was “inactive” each time. Moreover, in [5], the Potency is 6.01 µM (active). The molecule was called inactive in [10].

Consider `C/C=C(\C)C(=O)OCC/C=C\CC`, for which the Potency entry in assay [1], in [2], in [3], in assay [4], in assay [5] and in assay [6] was “inactive” throughout. Also, the Potency result in assay [7] and in assay [8] was “inactive” in each case.

`CC(C)CCO`: the Potency result in assay [1], in assay [2], in [3], in assay [5], in assay [6] and in assay [7] was “inactive” each time. Further, the Potency entry in assay [9] and in [8] was “inactive” each time.

For `O=C(O)Cc1cccc(-c2cc(CCCCCCc3ccc(O[C@H]4O[C@H](CO)[C@@H](O)[C@H](O)[C@@H]4O)c(-c4cccc(CC(=O)O)c4)c3)ccc2O[C@H]2O[C@H](CO)[C@@H](O)[C@H](O)[C@@H]2O)c1`, the activity change, negative = cytotoxicity was -1.38% [at 0.29 µM] in assay [1], 11.8% [at 0.29 µM] in assay [2] and -0.713% [at 0.349 µM] in assay [6]. For the same molecule, in [3], the activity change is -7.34% [at 0.29 µM, active compounds read high]. In addition, the cytotoxicity increase in assay [5] was 23.5% [at 0.29 µM]. For the same molecule, in [7], the viability change, negative = cytotoxic is -0.767% [at 0.349 µM]. The result in assay [10] was inactive. Further, the activity change, negative = inhibition in [8] is 0.203% [at 0.349 µM].

As to `CCCCCC1Nc2cc(C(F)(F)F)c(S(N)(=O)=O)cc2S(=O)(=O)N1` (stereo unspecified), the Potency result in assay [1], in [3], in assay [4], in assay [5], in [6] and in [7] was “inactive” in each case. For the same molecule, the Potency entry in [9] and in assay [8] was “inactive” each time. Also, the result in assay [10] was inactive.

With `C[CH2][Ge]([Cl])([CH2]C)[CH2]C`, the Potency result in [1], in assay [2], in assay [3], in [4], in [5] and in [6] was “inactive” throughout. The Potency result in [7] and in [8] was “inactive” throughout.

In the case of `Nc1cc(Cl)cc(S(=O)(=O)O)c1O`, the Potency result in assay [1], in assay [2], in assay [4], in assay [5], in [6] and in assay [7] was “inactive” in each case. In addition, the Potency result in [9] and in assay [8] was “inactive” each time.

As for `O=S(=O)(O)c1cc(O)ccc1O`, the Potency entry in [1], in [2], in [3], in [4], in [5] and in assay [8] was “inactive” in each case.

As to `CNC(=O)C(c1ccccc1)c1ccccc1`, the Potency entry in assay [1], in [2], in assay [3], in assay [4], in [6] and in [7] was “inactive” each time. Also, the Potency result in assay [9] and in assay [8] was “inactive” in each case.

As for `FC(F)(F)c1ccc(Cl)cc1Cl`, the Potency entry in assay [1], in [2], in assay [3], in [4], in [5] and in assay [6] was “inactive” throughout. In addition, the Potency entry in assay [7] and in assay [8] was “inactive” in each case.

As for `CCC(C)(CCC(C)C)C(=O)[O-].CCC(C)(CCC(C)C)C(=O)[O-].[Zn+2]` (stereo unspecified), the Potency entry in assay [1], in assay [2], in assay [3], in assay [4], in [5] and in assay [6] was “inactive” in each case. Also, the Potency result in [7] and in assay [8] was “inactive” throughout.

On to `CC(=O)c1ccc(OCC(=O)N2CCCCC2)cc1`, for which the Potency entry in assay [1], in assay [3], in assay [4], in assay [5], in assay [6] and in assay [7] was “inactive” throughout. In assay [9], the Potency result was “inactive”. In addition, the molecule was called inactive in [10]. Also, the Potency in assay [8] is 13.3 µM (active).

On to `CN[C@@H]1[C@H](O)[C@H](NC)[C@H]2O[C@@]3(O)C(=O)C[C@@H](C)O[C@H]3O[C@@H]2[C@H]1O`, for which the Potency entry in [1], in [3], in assay [4], in [5], in [6] and in assay [7] was “inactive” in each case. In addition, the Potency entry in [9] and in assay [8] was “inactive” throughout. The call in [10] was inactive.

Turning to `CCCCCCCCCOCC1CO1` (stereo unspecified), the Potency result in assay [1], in assay [2], in [3], in assay [4], in assay [5] and in [6] was “inactive” each time. Further, the Potency entry in [7] and in [8] was “inactive” each time.
